Compound activity as filed in PubChem BioAssay.
Hits are enriched below; roughly 2.4% of the tested compounds scored in any of these assays.
CHO-K1 Ca antag = counter-screen for M1 antagonists: effect in parental CHO-K1 cells | AID 602250 | inhibition, % at 3 µM | 360,000 compounds, 0.6% hits | ATP-induced calcium, Fluo-8 fluorescence;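 active = inhibition above a per-plate cutoff, the plate's mean sample inhibition plus 3 SD, cut at about 24% in these data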;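 also: 0% = DMSO plus EC80 ATP and 100% = DMSO alone without ATP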
M1 ag parental = counter-screen for M1 agonists: effect in parental CHO-K1 cells; 360,000 compounds, 0.48% hits; Fluo-8 calcium fluorescence; scaled to maximal ATP response, vehicle zero; activation, % at 3 µM; in the data active = activation above about 15%;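 also: untransfected CHO-K1 host cells lacking M1 receptor as counterscreen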
M1 antag = antagonists of human M1 muscarinic receptor; CHO-K1 hM1, Fluo-8 calcium fluorescence, ACh EC80 antagonist; inhibition, % at 3 µM; 360,000 compounds, 1.3% hits;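 active = percent inhibition above its own plate's cutoff, namely the mean of that plate's compound wells plus 3 SD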;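 also: peak over basal fluorescence ratio during 140 s after agonist addition; 0% = ACh EC80 plus DMSO and 100% = DMSO alone without agonist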
Target sequence (P11229 whole entry, looked up): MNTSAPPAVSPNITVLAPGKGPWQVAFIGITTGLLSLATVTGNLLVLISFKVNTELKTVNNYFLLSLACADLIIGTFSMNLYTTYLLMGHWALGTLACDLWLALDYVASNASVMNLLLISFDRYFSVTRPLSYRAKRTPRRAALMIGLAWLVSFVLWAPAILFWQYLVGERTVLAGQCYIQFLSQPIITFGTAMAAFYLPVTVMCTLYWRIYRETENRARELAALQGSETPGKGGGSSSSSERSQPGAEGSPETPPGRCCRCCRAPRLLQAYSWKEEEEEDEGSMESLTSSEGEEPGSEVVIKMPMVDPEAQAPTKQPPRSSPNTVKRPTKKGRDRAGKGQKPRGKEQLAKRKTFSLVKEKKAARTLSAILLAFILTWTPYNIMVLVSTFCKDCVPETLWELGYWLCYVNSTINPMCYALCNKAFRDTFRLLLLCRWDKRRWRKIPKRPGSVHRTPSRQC
M1 PAM = potentiates human M1 receptor response to acetylcholine. activation, % at 3 µM. 360,000 compounds, 0.088% hits. CHO-K1 hM1, Fluo-8 calcium fluorescence, ACh EC20; 0% = ACh EC20, 100% = maximal ACh. P11229; in the data active = activation above about 19%, passing the limit was not always enough
M1 PAM parental = nonselective activator or artifact in parental CHO-K1 calcium assay; activation, % at 3 µM; 360,000 compounds, 0.02% hits; AID 602247; ATP EC20, Fluo-8 calcium fluorescence; 0% at ATP EC20, 100% at ATP max;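 active = activation above the run cutoff, the mean activation of all test compounds plus 3 SD, cut at about 40% in these data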;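 also: peak over basal fluorescence ratio in a 140 s read after ATP addition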
M1 ag = human M1 muscarinic receptor agonism; P11229; 360,000 compounds, 0.33% hits; AID 588814; CHO-K1 hM1, Fluo-8 calcium fluorescence, agonist mode; 0% DMSO, 100% acetylcholine EC100; activation, % at 3 µM;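 active = activation above the run's mean compound activation plus 3 SD, cut at about 16% in these data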;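 also: peak over basal fluorescence ratio within a 140 s kinetic read after compound addition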
Starred values were filed as active, the others as inactive; x = not tested or not shown.

SMILES | CHO-K1 Ca antag | M1 ag parental | M1 antag | M1 PAM | M1 PAM parental | M1 ag
O=C1CC(N2CCN(Cc3ccc4c(c3)OCO4)CC2)C(=O)N1c1ccccc1 (stereo not given) | -17.9 | 1.6 | 4.1 | -5.1 | 23.4 | -7.5
C[C@H](CO)N1C[C@H](C)[C@@H](CN(C)CC2CC2)Oc2c(NC(=O)C3CC3)cccc2C1=O | -4.7 | 0.1 | 5.6 | -3.0 | -1.4 | -7.1
CCN1CCN(C(=O)c2cc3cc(F)ccc3[nH]2)CC1 | 33.8* | -0.5 | -9.4 | 8.7 | -28.7 | -6.3
COc1cccc(CN(C)C(=O)c2cc(-c3ccc(OC)c(OC)c3)nc3ccccc23)c1 | 15.1 | 4.9 | 28.6 | -2.7 | -3.8 | -2.0
COc1ccc(NC(=O)N2c3ccc(OC)cc3C(C)=CC2(C)C)cc1 | 25.5* | 0.2 | 1.8 | 3.0 | 6.7 | -6.2
Cc1ccc(OCC(O)CNCc2ccc(F)cc2)cc1 (stereo not given) | 0.3 | 2.2 | -1.0 | 3.6 | 8.9 | -2.0
Cc1ccc(CC(NC(=O)c2ccccc2)C(=O)NC(Cc2ccccc2)C(=O)O)cc1 (stereo not given) | -6.0 | 0.7 | 0.4 | -2.5 | 18.9 | -1.8
CC(C)c1ccc(C2c3[nH]c4ccccc4c3C[C@H]3C(=O)N(c4ccccc4C(=O)N4CCC[C@H]4C(=O)O)C(=O)N23)cc1 (stereo not given in full) | 25.1* | 0.0 | -5.7 | 0.6 | -16.8 | -4.0
OCC1(Cc2ccc(Cl)cc2)CCN(Cc2ccc(Oc3ncccn3)cc2)CC1 | -11.6 | 1.1 | 44.0* | -32.4 | 9.6 | -13.7
CC(C)Oc1cccc(-c2cc(C(=O)N3CCN(c4ncccn4)CC3)c3ccccc3n2)c1 | 18.7 | 4.8 | 26.9* | -6.2 | -0.5 | 5.5
COc1c(Cl)cnn(-c2ccccc2)c1=O | 1.8 | 0.3 | 4.0 | 2.7 | 11.9 | -0.3
Cc1noc(NS(=O)(=O)c2ccc(NS(=O)(=O)c3ccc(C(C)(C)C)cc3)cc2)c1C | -1.9 | 0.1 | -5.5 | 2.3 | 7.3 | -4.6
COc1ccc(CCNC(=O)c2ccc(CS(=O)(=O)Cc3ccc(C)cc3)o2)cc1OC | -8.3 | 15.2* | 3.3 | -6.4 | 9.4 | 2.2
Cc1cccc[n+]1CC(=O)c1ccc2c(c1)OCCO2 | 5.5 | -0.1 | 27.5* | -26.9 | 1.2 | -10.6
COc1cc(C2SCC(=O)N2CCCN(C)C)cc(OC)c1OC (stereo not given) | 2.7 | -0.2 | 28.6* | -8.9 | 0.6 | 0.3
CCOC(=O)C1(C)CCN1C(=O)c1ccc(C)cc1 (stereo not given) | -7.0 | -0.8 | -4.0 | 2.2 | 0.8 | -3.6
O=C(CN1C(=O)COc2ccccc21)c1ccc(Cl)cc1 | 30.2* | 0.0 | 28.4 | -8.9 | -7.9 | -2.7
Cc1ccc(S(=O)(=O)N/N=C\C=C\c2ccccc2)cc1 | 2.9 | -0.3 | -9.1 | 9.1 | -5.7 | 0.1
CCc1ccc(NC(=O)CSc2nc3cc(C(=O)OC)ccc3c(=O)n2Cc2ccco2)cc1 | 10.1 | 0.3 | -4.2 | 4.6 | -0.9 | -3.3
CCCCn1nnnc1C(c1ccccc1)N1CCN(c2ccc(C(F)(F)F)cc2[N+](=O)[O-])CC1 (stereo not given) | -12.9 | 0.9 | x | x | 5.4 | x
CCCC(C)c1nnc(NC(=O)C2CCCO2)s1 (stereo not given) | -14.2 | 0.7 | 55.1* | -26.7 | 6.3 | -11.5
COc1cc(C(=O)c2ccccc2C(=O)O)c(OC)c2c1CCCC2 | -0.2 | 0.2 | -9.5 | 8.2 | -13.1 | -2.2
O=[N+]([O-])c1cc([N+](=O)[O-])c(Oc2c(Cl)cccc2Cl)cc1NN1CCCCC1 | -7.8 | 0.7 | -4.5 | 3.3 | 7.3 | -4.3
CN(C)CC/C=C1/c2ccccc2CS(=O)(=O)c2ccccc21 | -9.1 | 0.9 | 65.7* | -26.5 | 16.9 | -6.2
COC(=O)c1ccc(CN2CCC(CO)(Cc3ccccc3Cl)CC2)cc1 | 11.9 | 1.1 | 52.5* | -5.0 | 5.2 | 19.1*
SMILES | CHO-K1 Ca antag | M1 ag parental | M1 antag | M1 PAM | M1 PAM parental | M1 ag
CSc1ccc(CN2CCC(Cc3ccccc3)CC2)cc1 | -7.0 | 2.4 | 49.5* | -28.9 | 23.6 | -9.2
CN(C)/C=N/NC(=O)c1ccc(Cl)cc1 | -5.8 | 3.5 | 3.8 | -0.3 | 21.4 | -6.7
COc1ccccc1C(=O)NNC(=O)CCC(=O)NCc1ccccc1 | -9.3 | 0.0 | -8.5 | 10.5 | 13.0 | -3.0
CCCCN1Cc2ccccc2Oc2cc(Br)ccc2S1(=O)=O | -26.7 | -0.3 | -15.8 | 25.7* | 11.7 | 30.7*
CCOC(=O)Nc1ccc2c(c1)N(C(=O)N1CCN(C)CC1)c1ccccc1CC2 | -17.3 | 0.3 | 48.9* | -15.6 | 12.2 | 1.0
COC(=O)C1=C(C)N(Cc2ccccc2)C(=NCc2ccccc2)N[C@H]1c1cccc(C(F)(F)F)c1 | 15.9 | 20.6* | 6.9 | 5.4 | 1.5 | -2.9
Cc1cc([N+](=O)[O-])ccc1NC(=O)C(C)[n+]1ccccc1 (stereo not given) | 3.1 | 0.0 | 26.7* | -27.4 | 5.2 | -11.9
CCOCCCNS(=O)(=O)c1cc2[nH]c3c(c2cc1C)C(=O)CC(C)(C)C3 | -14.7 | 3.7 | -2.8 | 3.6 | 12.4 | -6.0
CCOC(=O)c1ccccc1NC(=O)CSc1nc2[nH]ncc2c(=O)[nH]1 | 7.9 | 0.0 | 34.7* | -10.6 | -19.9 | 0.3
COc1cccc(NC(=O)C2CCN(S(=O)(=O)c3ccc(N4CCCC4=O)cc3)CC2)c1 | -8.3 | 12.6 | 4.9 | -12.0 | -0.5 | 2.6
O=C(Nc1ccc2nc(-c3cccs3)c(-c3cccs3)nc2c1)N1CCOCC1 | -4.9 | 4.1 | 78.4* | -21.4 | 13.6 | -4.1
Cn1c(=O)c2c(nc(N3CCCCCC3)n2CC(=O)c2ccccc2)n(C)c1=O | -7.2 | 0.1 | -34.6 | 12.1 | 19.9 | -1.1
COC(=O)c1ccc(CN2CCCC(C(=O)Nc3ccc(-c4ccn[nH]4)cc3)C2)cc1 (stereo not given) | -17.5 | 7.2 | 12.1 | -7.8 | 0.3 | 36.5*
Cc1ccc(C(O)c2ncc(-c3cccc4ccccc34)[nH]2)cc1F (stereo not given) | -8.7 | 1.7 | -15.0 | 5.5 | 10.4 | 0.4
OC1CCC(Nc2ccn3nc(-c4cccc(OCc5ccccc5)c4)cc3n2)CC1 (stereo not given) | 28.7* | 5.3 | 20.2 | -7.7 | -7.2 | 6.9
C[C@@]12CCC=C[C@H]1[C@H](c1ccc(C(F)(F)F)cc1)N(Cc1ccccc1)C2=O | 7.5 | -0.8 | -8.0 | 12.5 | -15.6 | -1.3
CCOc1ccc(-c2c(C(=O)N/N=C/c3ccc(C)cc3)nnn2-c2nonc2N)cc1 | -11.6 | 2.5 | -15.3 | 18.2 | 23.2 | 18.6*
CC(C)CNc1ncnc2c1ncn2[C@H]1CN(Cc2ccco2)C[C@@H](CO)O1 | -3.5 | 0.1 | -1.4 | -0.3 | 7.6 | 1.8
NS(=O)(=O)c1ccc(CCNS(=O)(=O)c2ccc(Cl)cc2)cc1 | -18.9 | 0.4 | 100.8* | -10.4 | -5.5 | -2.6
COc1ccc(OCCNC(=O)c2cccc(Oc3ccc(C(F)(F)F)cc3[N+](=O)[O-])c2)cc1 | 25.3* | -0.2 | 6.0 | -10.0 | -15.2 | -5.7
Cc1ccc(NC(=O)CSC2=NN3CCCC(=O)N=C3S2)cc1Cl | 2.0 | 16.2* | 7.4 | -6.6 | 12.2 | -3.4
CCN(CC1CCCN(CCc2cccc(F)c2)C1)C(=O)c1cc2ccccc2o1 (stereo not given) | -13.2 | 2.8 | 52.8* | -23.2 | 16.1 | -5.2
